Reference: PubChem BioAssay AID2315 (National Center for Advancing Translational Sciences (NCATS), 2010)
Hit rate of the full screen: of about 290,000 compounds, about 27,000 (9.3%) were called active. The sample holds actives, similar compounds and a random draw of the others, so the mix is not that of the screen. Rule as the data show it: active = inhibition mostly above about 28% (no sharp cut-off); inactive = mostly below about 43%.

Assay: A qHTS for Small Molecule Inhibitors of Shiga Toxin; also: 0% is about no effect
Details: Vero cells, Shiga toxin protein synthesis inhibition reporter; at 38.7 µM, stronger effect = higher value
In the case of `CC(=C1C(=O)c2ccccc2C1=O)N1CCN(c2ccccn2)CC1`, the inhibition is reported as 2.68% (inactive). With `COc1ccc(NS(=O)(=O)c2cc(C(=O)Nc3ccccc3C(=O)O)ccc2C)cc1` the inhibition was -9.69% (inactive). For `C=CCn1c(=NC(=O)c2cccs2)sc2cc(NC(C)=O)ccc21`, the inhibition was 47.4% (active). In the case of `O=C(CCCCCn1c(=S)[nH]c2ccsc2c1=O)NC1CCCCC1`, the inhibition is reported as -10.2% (inactive). In the case of `Cn1c2ccccc2c(=O)c2c(=O)n(Cc3ccco3)c(COc3ccccc3)nc21`, the inhibition is reported as 8.54% (inactive). For `OC(CNCC1CCCO1)Cn1c2ccc(Br)cc2c2cc(Br)ccc21` (stereo not drawn), the inhibition was -17.6% (inactive). With `COC(=O)c1ccc(NC(=O)c2cc3c(CO)cnc(C)c3oc2=Nc2cccc(C(N)=O)c2)cc1` the inhibition was -1.8% (inactive). In the case of `COc1cc(NS(=O)(=O)c2ccc(NC(=S)NC(=O)c3ccc(Br)cc3)cc2)ncn1`, the inhibition is reported as -2.95% (inactive). For `O=C(NC1CCCC1)C(c1ccco1)N(C(=O)c1csnn1)c1ccccc1` (stereo not drawn), the inhibition was -6.47% (inactive). For `CCOC(=O)N1CCN(C(=O)C(C)NC(=O)c2ccco2)CC1` (stereo not drawn), the inhibition was -4.62% (inactive). For `COc1ccc(NC(=O)NNC(=O)COc2cc(C)c(Cl)c(C)c2)c(OC)c1`, the inhibition was -7.12% (inactive). For `CCCNC(=O)c1ccc(Cl)c(Cl)c1`, the inhibition was -6.36% (inactive). With `CSc1ccc(C#N)cc1NC(=O)c1cccc(Cl)c1` the inhibition was -14.6% (inactive). In the case of `Cc1ccc2cc(C#N)c(SCC(=O)NCC3CCCO3)nc2c1C` (stereo not drawn), the inhibition is reported as -7.12% (inactive). For `N#Cc1nc(COc2ccc(-c3ccccc3)cc2)oc1NCc1cccnc1`, the inhibition was 56.8% (inactive). With `O=C(Nc1nnc(C2CC2)s1)c1cc(Cl)sc1Cl` the inhibition was 48% (active). In the case of `O=c1c2c(nc3n1CCCCC3)sc1c(O)cccc12`, the inhibition is reported as 20.9% (inactive). With `COc1ccccc1N1CCN(C(=O)c2cc(=O)c3cc(C)ccc3o2)CC1` the inhibition was 19.1% (inactive). In the case of `COc1ccc(-n2cnc3cc(C(=O)NC4CCCC4)ccc32)cc1`, the inhibition is reported as -10.6% (inactive). For `CC(=O)c1cc(C#N)c(N2CCCCC2)nc1C`, the inhibition was 1.31% (inactive). For `CCCn1c(C)cc(C(=O)COC(=O)c2c(C)nn(-c3ccccc3)c2C)c1C`, the inhibition was 37.3% (active). With `O=C(CCC1CCN(C(=O)c2cccc(Cl)c2F)CC1)Nc1ccccc1` the inhibition was -32% (inactive). For `CCc1ccccc1OCC(=O)Nc1ccc2c(c1)OCCO2`, the inhibition was 54.9% (active). For `OC(CNC1CCCC1)COc1ccc(F)cc1` (stereo not drawn), the inhibition was -14% (inactive). For `O=C(Cc1c(Cl)cccc1Cl)NC1CC1`, the inhibition was -3.23% (inactive). For `Cc1cc(C(=O)CSc2nc(N)cc(=O)[nH]2)c(C)n1Cc1ccco1`, the inhibition was -5.79% (inactive). For `Cc1c(NC(=O)CCCOc2ccccc2)cccc1[N+](=O)[O-]`, the inhibition was 10.4% (inactive). For `Cc1ccc(S(=O)(=O)NCC(=O)N(CC(=O)NCC2CCCO2)c2cccc(F)c2)cc1` (stereo not drawn), the inhibition was -9.17% (inactive). In the case of `COc1ccc(CC(=O)N/N=C(\C)c2ccccn2)cc1`, the inhibition is reported as -0.965% (inactive). With `Cn1c(=O)c2c(SCC(=O)NCC3CCCO3)nc(CC(C)(C)C)nc2n(C)c1=O` (stereo not drawn) the inhibition was -7.65% (inactive). For `O=C(Nc1ccc2c(c1)CCC2)c1cccc(S(=O)(=O)Nc2ccccc2Cl)c1`, the inhibition was 8.91% (inactive). For `CC(C)(O)C#Cc1ccc(CN2CCC(CO)(CCc3ccccc3)CC2)cc1`, the inhibition was -5.12% (inactive). In the case of `CCn1nnnc1SCC(=O)Nc1ccc(N(C)C)cc1`, the inhibition is reported as 44.2% (active).
